The record followed here is PubChem BioAssay (NCATS).

Inconclusive results are not listed. Values without a mark were called inactive. Active and inactive are the calls of the source. The call rests on the fitted dose curve; in most records, active means well fitted inhibition curve with a large enough effect; inconclusive means small, poorly fitted or top-dose-only effect; inactive means flat fitted curve, though single readings scatter.

For test [1], the system named is CRL-7250. The experiment in a line: Cytotoxic Profiling of Annotated Libraries Using Quantitative High-Throughput Screening (AID 1296008). Further: potency means the concentration at half of the fitted maximal effect. On max response: on the % scale 0 is the no-effect control and ±100 the full control effect. The conditions noted are these: Five cell lines viability, CellTiter-Glo ATP luminescence, 48-72 h; max response: stronger effect = lower value. In a few lines:
(§1)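 Cells exposed to compounds for 48 or 72 hr at 37 degrees Celsius. Viability read as ATP-coupled luminescence with CellTiter-Glo after 10 min at room temperature.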
On the technique in general: Cellular ATP, detected with luciferase, serves as a proxy for viable cell number.

Test [2] relates to HEK293. Described as above. The conditions noted are these: Five cell lines viability, CellTiter-Glo ATP luminescence, 48-72 h; max response: stronger effect = lower value. In a few lines: as §1
Test [3] concerns HaCat. The description is as above. The conditions noted are these: Five cell lines viability, CellTiter-Glo ATP luminescence, 48-72 h; max response: stronger effect = lower value. The essentials:
as §1

Test [4] deals with NIH3T3. The description is as above. The conditions noted are these: Five cell lines viability, CellTiter-Glo ATP luminescence, 48-72 h; max response: stronger effect = lower value. In a few lines:
as §1

Test [5] has as its system ICS. The test can be described thus: qHTS profiling for inhibitors of Plasmodium falciparum proliferation (AID 504749). Further: potency means the concentration at half of the fitted maximal effect. The conditions noted are these: P. falciparum in erythrocytes, SYBR Green DNA, 72 h; series mostly up to 28.7 µM. In a few lines: (§2)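 P. falciparum-infected erythrocytes (0.3% parasitemia, 2.5% hematocrit) incubated with compound 72 h at 37 C, 5% CO2. Parasite DNA detected by SYBR Green after lysis, overnight at room temperature; normalised to 0.29 uM artemisinin and DMSO.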

Test [6] has as its system JCK. Described as above. The settings on record: P. falciparum in erythrocytes, SYBR Green DNA, 72 h; series mostly up to 28.7 µM. In a few lines: as §2
Test [7] relates to N140. The description is as above. The conditions noted are these: P. falciparum in erythrocytes, SYBR Green DNA, 72 h; series mostly up to 28.7 µM. The essentials: as §2
In test [8] the test system is P93_24. Described as above. The conditions noted are these: P. falciparum in erythrocytes, SYBR Green DNA, 72 h; series mostly up to 28.7 µM. In a few lines:
as §2

For test [9], the system named is P94_40. Described as above. The settings on record: P. falciparum in erythrocytes, SYBR Green DNA, 72 h; series mostly up to 28.7 µM. In a few lines: as §2
For test [10], the system named is PAD. The test is described as above. The conditions noted are these: P. falciparum in erythrocytes, SYBR Green DNA, 72 h; series mostly up to 28.7 µM. In a few lines: as §2
In test [11] the test system is PC15. The test is described as above. The settings on record: P. falciparum in erythrocytes, SYBR Green DNA, 72 h; series mostly up to 28.7 µM. In a few lines:
as §2

In test [12] the test system is PC26. The description is as above. The settings on record: P. falciparum in erythrocytes, SYBR Green DNA, 72 h; series mostly up to 28.7 µM. The essentials:
as §2

Test [13] relates to PC49. The test is described as above. The conditions noted are these: P. falciparum in erythrocytes, SYBR Green DNA, 72 h; series mostly up to 28.7 µM. In a few lines: as §2
Test [14] relates to SC27B. The test is described as above. The conditions noted are these: P. falciparum in erythrocytes, SYBR Green DNA, 72 h; series mostly up to 28.7 µM. The essentials:
as §2

Test [15] deals with TAB109. The test is described as above. The conditions noted are these: P. falciparum in erythrocytes, SYBR Green DNA, 72 h; series mostly up to 28.7 µM. In a few lines: as §2
Test [16] relates to TAB113. Described as above. The settings on record: P. falciparum in erythrocytes, SYBR Green DNA, 72 h; series mostly up to 28.7 µM. In a few lines: as §2
Test [17] concerns TAB165. The test is described as above. The conditions noted are these: P. falciparum in erythrocytes, SYBR Green DNA, 72 h; series mostly up to 28.7 µM. In a few lines:
as §2

For test [18], the system named is W2. Described as above. The settings on record: P. falciparum in erythrocytes, SYBR Green DNA, 72 h; series mostly up to 28.7 µM. In a few lines:
as §2

The test system of test [19] is KB-3-1. The test can be described thus: Cytotoxic Profiling of Annotated Libraries Using Quantitative High-Throughput Screening (AID 1296008). Further: potency means the concentration at half of the fitted maximal effect. On max response: on the % scale 0 is the no-effect control and ±100 the full control effect. The conditions noted are these: Five cell lines viability, CellTiter-Glo ATP luminescence, 48-72 h; max response: stronger effect = lower value. The essentials:
as §1

Test [20] concerns CRL-7250. The test can be described thus: qHTS assay to identify novel small-molecules to repurpose for Merkel cell carcinoma treatment (AID 1296009). The conditions noted are these: MCC and control cell lines, CellTiter-Glo viability, 72 h; at 44.8 µM (top of the series) unless noted. The essentials:
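Cells were treated for 72 hr at 37 degree celsius with compounds in 8- or 11-point dose response. Viability was read by CellTiter-Glo luminescence, normalized to no-cell (cytotoxicity) and DMSO controls.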
Further: nearly all actives have a fitted effect of over 60% in size.

With `C1CN2CCC1CC2`, the max response in test [1] is -5.27%; in [2] it was 1.2%. The call in test [3] and in test [4] was inactive.

For `CCCCCCCCCCCC[N+](C)(C)CCOc1ccccc1`, the Potency is 2.24 µM (active) in test [5]; 12.6 µM (active) in test [6]; 7.94 µM (active) in test [7]; 4.47 µM (active) in test [8]; 4.47 µM (active) in [9]; 7.94 µM (active) in [10]. For the same molecule, the Potency in test [11] was 10 µM (active); in [12] it was 13.5 µM (active); in test [13], 8.91 µM (active); in test [14], 7.08 µM (active); in test [15], 5.01 µM (active); in [16], 4.47 µM (active). The Potency in test [17] is 5.62 µM (active); in [18], 3.79 µM (active); in test [1], 18.8 µM (active); in [2] it was 8.41 µM (active); in test [3] it was 16.8 µM (active).

In the case of `Cc1ccc([N+](=O)[O-])[c]2c1[O][Hg]2`, the Potency in [1] is 1.5 µM (active); in test [2], 1.06 µM (active); in test [3] it was 6.68 µM (active); in [4], 4.22 µM (active).

On to `O=C(N[C@H]1N=C(c2ccccc2F)c2cccc3c2N(CC3)C1=O)c1cc2ccccc2[nH]1`, for which the max response in [1] was 2.91%; in [2], -7.34%; in test [4], -0.0973%. For the same molecule, the result in test [19] was inactive.

For `NCc1cccnc1`, the Potency entry in [5], in test [6], in [7], in test [8], in test [9] and in test [10] was “inactive” each time. In addition, the Potency result in test [11], in [12], in [13], in [14], in test [15] and in test [16] was “inactive” each time. For the same molecule, the Potency entry in test [17] and in test [18] was “inactive” throughout. For the same molecule, the max response is -13.7% in [1], -3.91% in [19] and 3.43% in test [4]. In addition, the molecule was called inactive in [3].

For the molecule `O=C(N[C@@H]1N=C(c2ccccc2F)c2cccc3c2N(CC3)C1=O)c1cc2ccccc2[nH]1`, the results for the max response in [1], in [3] and in test [19] were -34.1%, -2.29% and -13.9%, respectively. The Potency in test [4] was 4.32 µM (active).

As for `C[C@H](CN1CCOCC1)C(C(=O)N1CCCC1)(c1ccccc1)c1ccccc1`, the max response was -21.1% in [1], -13.3% in test [3], 1.9% in [19] and -7.32% in [4].

Take `CC(C)(C)OC(=O)c1ncn2c1[C@@H]1CCCN1C(=O)c1c(Br)cccc1-2`: the Potency entry in test [6], in test [7], in test [8], in test [9], in [10] and in test [11] was “inactive” in each case. Moreover, the Potency entry in test [12], in [13], in test [14], in test [15], in test [16] and in [17] was “inactive” each time. Moreover, the call in test [1], in test [4] and in [20] was inactive. In addition, the max response in test [3] was 3.04%; in test [19], -1.12%.

Turning to `OC(c1ccccc1)(c1ccccc1)C1CCNCC1`, the Potency result in [6], in test [7], in [8], in test [9], in test [10] and in [12] was “inactive” throughout. Besides, the Potency result in [14], in test [15], in test [16], in test [17] and in test [18] was “inactive” in each case. Also, the max response in test [1] was 4.48%; in test [3] it was -12.8%; in [19], -11.7%; in test [4] it was -1.52%.
